# mHTT-CaM PPI inh – disrupts binding of mutant huntingtin to calmodulin; AID 1671202; inhibition, % at 15 µM; actives 3.6% (n = 190,000); AlphaScreen His-mHTT/GST-CaM binding, luminescence; P42858
# Pf apPOL inh – Pf-apPOL DNA polymerase inhibition | Recombinant Pf-apPOL, molecular beacon fluorescence, 1.5 h | inhibition, % at 10 µM | actives 0.25% (n = 210,000) | AID 1794808
# Numbers stand for hits; n = inactive; x = no result given; ! = not confirmed by another sample. A selection: hits, their analogues and other compounds. The true share with any hit is near 3.5%. Cut-off read from the data, not from the text of the source: active = inhibition above about 50%; inactive = the rest.
SMILES,mHTT-CaM PPI inh,Pf apPOL inh
COc1cccc(NC(=O)C2(C)Oc3cccnc3N(C)C2=O)c1 (configuration not stated),n,n
O=C(c1cccc(F)c1)N1CCCC2(CC(c3ccncc3)=CO2)C1 (configuration not stated),n,n
O=[N+]([O-])c1c(N2CCOCC2)c([N+](=O)[O-])c(N2CCOCC2)c([N+](=O)[O-])c1N1CCOCC1,n,n
Cc1ccc2[nH]cc(CCN3CC(C(=O)Nc4nncs4)CC3=O)c2c1 (configuration not stated),n,n
Oc1ccc(-c2nc(-c3ccc(F)cc3)c(-c3ccncc3)[nH]2)cc1,x,n
COC(=O)COc1ccc2c(c1)OC(=Cc1ccccc1C)C2=O,n,n
COc1ccc(C(O)(C#Cc2ccccc2)c2ccccc2)cc1 (configuration not stated),60,n
Cc1ccc(NC(=O)Cn2c(-c3ccccc3F)nc3ccccc3c2=O)cc1Cl,n,n
Cc1nc2c(c(=O)n1CC(=O)NC1CCCC1)CCN(Cc1ccccc1)C2,n,n
COc1ccc(C2CC(c3cccc(Br)c3)Nc3ncnn32)c(OC)c1 (configuration not stated),n,n
Cc1ccc(S(=O)(=O)Nc2ccccn2)cc1,n,n
CSc1ccc(N2CC(c3nnc(NC(=O)c4ccc(Cl)cc4)o3)CC2=O)cc1 (configuration not stated),n,n
COc1ccccc1-c1ccc(C=CC(=O)c2ccco2)o1,58.1,n
CCC1=NN(C(=O)COc2ccccc2C)C(O)(C(F)(F)F)C1 (configuration not stated),n,n
O=C(Nc1ccc(-c2ccc([N+](=O)[O-])cc2)cc1)c1ccco1,n,n
O=C(CN1CCC2(CC1)N=C(c1ccc(F)cc1)C(=O)N2)Nc1ccccc1,n,n
CCOC(=O)CCC(=O)Nc1nnc(-c2csc(C)n2)o1,61,n
Cc1ccc(NC(=O)c2cc(N3C(=O)C=CC3=O)ccc2Cl)cc1C,92,n
c1ccc(-c2noc(-c3cc(N4CCOCC4)nc4ccccc34)n2)cc1,n,n
CCn1c(N2CCC(C(=O)NCc3cccs3)CC2)cc(=O)n(C)c1=O,62,n
COc1ccccc1CN1COc2ccc3c(c2C1)OC(=Cc1ccncc1)C3=O,100.3,n
COc1ccc(CNC(=O)C2(C)CCCN(C(=O)c3cccc(OC)c3)C2)cc1 (configuration not stated),n,n
CCc1ccc(NC(=O)CSc2nc3c(c(=O)n2-c2ccccc2OC)SCC3)cc1,n,n
Cc1ccc2nc3c(C(=O)N4CCN(Cc5ccccc5)CC4)cccn3c(=O)c2c1,84,n
C=CCN1C(=O)C(O)(CC(=O)c2ccc(C)cc2C)c2ccccc21 (configuration not stated),60,n
SMILES,mHTT-CaM PPI inh,Pf apPOL inh
CCN1CCN(C(=O)c2cnn(-c3ccc(Cl)cc3)c2C(F)(F)F)CC1,n,n
COc1ccc(Br)cc1C1=N/C(=C/c2cccc(OC)c2OC)C(=O)O1,n,n
COc1ccc(OC)c(NC(=O)c2c(NC(=O)CNCc3ccco3)sc3c2CCC3)c1,n,n
COc1cccc(Nc2nc(-c3cc(C)ccc3C)cs2)c1,63,n
N=c1n(Cc2ccccc2)c2ccccc2n1CC(O)COc1ccc(Cl)cc1 (configuration not stated),60,n
COCCN=C1Nc2ccccc2NC12CCCN(C(=O)Nc1ccc(OC)cc1)C2 (configuration not stated),100,n
CCC(=O)N1CCc2cc(Br)cc(S(=O)(=O)N3c4ccccc4CC3C)c21 (configuration not stated),n,n
CCSc1nnc(NC(=O)Cc2csc(NC(=O)c3cnccn3)n2)s1,88.4,n
CC(C)CCn1c(N2CCCC(C(=O)N3CCCC3)C2)nc2ccccc21 (configuration not stated),54.7,n
CC(=O)c1ccc2[nH]c3ccccc3c2c1,n,n
COc1ccc(CNC(=O)C2(C)Cc3ccccc3C(=O)N2c2cccc(C)c2)cc1 (configuration not stated),n,n
CC1(C)C2CCC1(C)C(OCC(O)CN1CCN(c3cccc(C(F)(F)F)c3)CC1)C2 (configuration not stated),93,n
O=C(Nc1nc2c(s1)CN(C(=O)c1cc(C3CC3)on1)CC2)c1ccco1,n,n
COC(=O)[C@H](CC(C)C)N(CCc1cn(Cc2ccc(C)cc2)nn1)S(=O)(=O)c1ccc(F)cc1Br,71.8,n
O=S(=O)(Nc1ccc2ncccc2c1)c1ccc2oc3ccccc3c2c1,n,x
O=C(CNC(=O)c1ccc(=O)[nH]c1)Nc1ccncc1,n,n
CNC(=O)N1CCCC(c2cccc(C(=O)NCc3cc(OC)cc(OC)c3)c2)C1 (configuration not stated),n,n
COc1ccc(C(C)NC(=O)c2cc(NC(C)=O)cc3nc(C)ccc23)cc1 (configuration not stated),54,n
Nc1ccc(Nc2ccc([N+](=O)[O-])cc2)cc1,51.5,n
C=CCNC(=O)C(=O)Nc1cccc(N2CCCCC2=O)c1,n,n
CC1(C)CC(=O)C2=C(C1)Nc1ccccc1NC2c1cccc([N+](=O)[O-])c1 (configuration not stated),n,n
COc1ccc(-c2nc3c(c(=O)[nH]2)CCN(C(=O)c2ccc(Cl)cc2OC)C3)cc1,n,n
Cc1cccc(N2C(N)=C(C#N)C(c3cccs3)C3=C2CC(C)(C)CC3=O)c1 (configuration not stated),n,n
Cc1ccc(C(=O)Nc2c3c(nn2C(C)(C)C)CSC3)cc1[N+](=O)[O-],n,n
CCC(=O)Nc1ccccc1Cl,n,n
SMILES,mHTT-CaM PPI inh,Pf apPOL inh
O=C(CSc1nc(O)cc(=O)[nH]1)c1ccc(O)cc1O,n,n
CCCC1c2ccc(C)n2CCN1C(=O)Nc1ccc(Cl)cc1 (configuration not stated),51,n
CN1C(=O)C2CCCCN2c2ccc(C(=O)N3CCC(Cc4ccccc4)CC3)cc21 (configuration not stated),87,n
COc1cccc(C2CC(c3ccc(C)c(C)c3)Nc3ncnn32)c1OC (configuration not stated),53,n
Cc1cc(I)cc2c1NC(C(=O)O)C1CC=CC21 (configuration not stated),n,n
CCCOc1ccc(CNC(=O)C2CCc3nc(N4CCCCC4)ncc3C2)cc1 (configuration not stated),n,n
CCCOc1ccc(C(=O)Nc2ccc(N3CCCC3)cc2)cc1,n,n
Cc1ccc(-n2cnc3cc(C(=O)NCc4ccco4)ccc32)cc1Cl,79,n
CC1(C)C(C=C(Cl)Cl)C1C(=O)Nc1ccccc1Cl (configuration not stated),n,n
Cc1cc2c(c(=O)[nH]1)C(=O)O/C2=C\c1cccs1,n,n
CC(C)NC(=O)c1csc(COc2ccc(Cl)cc2)n1,n,n
O=C(OCc1cc(-c2ccc(F)cc2F)on1)c1ccc(=O)oc1,100,81
CCCCCCCNC(=O)C1CCCN(c2ncc(-c3ccccc3)cn2)C1 (configuration not stated),n,n
O=C(c1cccc(Cl)c1)N1N=C(C(F)(F)F)CC1(O)c1ccc(Cl)cc1 (configuration not stated),76,n
O=C(Nc1ccc(F)cc1)N1CCn2cccc2C1Cc1ccccc1 (configuration not stated),69,n
Cn1c(=O)c2c(-c3ccccc3)n(-c3ccccc3O)cc2n(C)c1=O,n,n
CC(=O)Nc1ccc2c(c1)ncn2-c1ccccc1,n,n
